Measurements taken from PubChem BioAssay (Tox21).
Inconclusive results are not listed. Where a call stands in place of a potency, no number is given. The source made the active and inactive calls. The call rests on the fitted dose curve; in most records, active means well fitted inhibition curve with a large enough effect in the repeat runs; inconclusive means weak or mixed curves, or effect the other way; inactive means no such curve, though single readings can be large or run the other way.

The compounds below were run against Nuclear receptor subfamily 1 group I member 3 (Homo sapiens) (UniProt Q14994) (assay: qHTS assay to identify small molecule antagonists of the constitutive androstane receptor (CAR) signaling pathway (AID 1224838;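 further: HepG2 cells stably expressing hCAR with CYP2B6 luciferase reporter stimulated by CITCO; nearly all actives have a fitted effect of over 40% in size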)). Conditions: HepG2-CYP2B6-hCAR luciferase, CITCO-stimulated, 24 h; series mostly up to 92.4 µM.
Sequence of Nuclear receptor subfamily 1 group I member 3 (Homo sapiens) (Q14994 whole entry, looked up): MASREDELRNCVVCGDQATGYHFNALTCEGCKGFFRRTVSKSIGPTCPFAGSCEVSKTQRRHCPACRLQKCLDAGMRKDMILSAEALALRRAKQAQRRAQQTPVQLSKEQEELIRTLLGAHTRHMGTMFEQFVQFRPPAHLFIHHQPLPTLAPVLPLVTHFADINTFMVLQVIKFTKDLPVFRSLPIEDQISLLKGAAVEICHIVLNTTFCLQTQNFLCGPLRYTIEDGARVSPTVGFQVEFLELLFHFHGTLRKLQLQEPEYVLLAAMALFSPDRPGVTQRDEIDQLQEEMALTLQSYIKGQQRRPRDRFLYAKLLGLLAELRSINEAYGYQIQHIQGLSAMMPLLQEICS
Excerpt: U.S. Tox21 Program National Center for Advancing Translational Sciences [NCATS] NIH Chemical Genomics Center [NCGC] U.S. Environmental Protection Agency [EPA] National Institutes of Environmental Health Sciences [NIEHS] National Toxicology Program [NTP] U.S. Food and Drug Administration [FDA] Tox21 Assay Overview: The constitutive androstane receptor (CAR) is a nuclear receptor which regulates multiple drug metabolizing enzymes (DMEs) and transporters. Activating CAR will generally increase the transcription and subsequent translation of CYP2B6 and CYP3A4. These two DMEs represent about 50% of the drug metabolizing potential in the body. When CAR is deactivated, the metabolizing potential in the body will decrease, subsequently increasing the toxicity in the body or lowering the therapeutic potential of a pro-drug. Recently, there have also been studies performed indicating CARs role in energy metabolism and cancer therapy. Therefore, inhibiting CARs activity could have a potential effect on diabetes and cancer. Identifying environmental toxins and compounds which modulate CAR, through the use of the Tox21 10K compound collection, will be an important step in determining the toxicity and potential therapeutic effects these factors will have on the human body.
Tox21 Assay Protocol Summary: A double-stable (hCAR and CYP2B6-2.2kb) transfected cell line, derived from human hepatoma (HepG2) cells, was utilized for the duration of the quantitative high-throughput screens. The HepG2-CYP2B6-hCAR cells suspended in DMEM culture medium supplemented with 10% FBS, 5 ug/mL blasticidin, 0.5 mg/mL geneticin, 100 U/mL penicillin and 100 ug/mL streptomycin were dispensed at 2500 cells/4 uL/well in 1536-well white solid bottom plates using a Multidrop Combi. After the assay plates were incubated at 37 C/5% CO2 for 4 hrs, 23 nL of compounds at 15 concentrations (from 5-48 columns) or positive control (from 1 to 4 columns) were transferred to the assay plates using a Pintool station. One uL of CITCO, was added using a Flying Reagent Dispenser to generate a final concentration of 50 nM CITCO inside each well. After a 24 hr incubation period at 37 C/5% CO2, four uL of ONE-Glo reagent was added into the assay plates using a Flying Reagent Dispenser. After a 30 min incubation period at room temperature, the luminescence intensity in the assay plates was measured using a ViewLux plate reader.
Potency means the concentration at half of the fitted maximal effect.

SMILES | Potency | activity, negative = inhibition
O=C(O)c1ccc(CO)o1 | inactive | 
N#C/C(=C1/SC[C@@H](c2ccc(Cl)cc2Cl)S1)n1ccnc1 | inactive | 
CC[C@@H]([C@H](C)O)n1ncn(-c2ccc(N3CCN(c4ccc(OC[C@@H]5CO[C@@](Cn6cncn6)(c6ccc(F)cc6F)C5)cc4)CC3)cc2)c1=O | inactive | 
Cc1ccc(S)cc1 | inactive | 
CCCOc1ccc(S(=O)(=O)N2CCN(CC)CC2)cc1-c1nc2c(CC)n(Cc3ccccn3)nc2c(=O)[nH]1 | inactive | 
C=CCNc1nc(NCC=C)nc(N2CCN(C(c3ccc(F)cc3)c3ccc(F)cc3)CC2)n1 | inactive | 
C=CC(C)=CCC=C(C)C | inactive | 
CC(=O)OCC(=O)[C@H]1CC[C@H]2[C@@H]3CCC4=CC(=O)CC[C@]4(C)[C@H]3CC[C@]12C | inactive | 
CCN(Cc1cccc(S(=O)(=O)O)c1)c1ccc(C(=C2C=CC(=[N+](CC)Cc3cccc(S(=O)(=O)[O-])c3)C=C2)c2ccccc2)cc1 | inactive | 
CSc1ccc(Oc2ccc(S(N)(=O)=O)cc2CN(C)C)cc1C | inactive | 
CC1(C)O[C@@H]2C[C@H]3[C@@H]4CCC5=CC(=O)C=C[C@]5(C)[C@H]4[C@@H](O)C[C@]3(C)[C@]2(C(=O)CO)O1 | inactive | 
CN1CCN(c2c(F)cc3c(=O)c(C(=O)O)cn4c3c2OCN4C)CC1 |  | 0.0919% [at 19 µM] (inactive)
COCC(O)CO (stereo not given) | inactive | 
c1cnc2c(n1)CCCC2 | inactive | 
C/C(=N/NC(=O)c1ccncc1)C(=O)O | inactive | 
CCOC(=O)c1ccccc1C | inactive | 
CCCCOC(=O)CCS | 24.3 µM (active) | 
c1cc[c]([Bi]([c]2ccccc2)[c]2ccccc2)cc1 | inactive | 
CCCCC(CC)COC(=O)COc1ccc(Cl)cc1C (stereo not given) | inactive | 
CCCC(=O)O[C@]1(C(=O)COC(=O)CC)CC[C@H]2[C@@H]3CCC4=CC(=O)CC[C@]4(C)[C@H]3[C@@H](O)C[C@@]21C |  | 2.05% [at 19 µM] (inactive)

SMILES | Potency | activity, negative = inhibition
Cc1cc2nc3ccc(=[N+](C)C)cc-3sc2cc1N | inactive | 
O=c1[nH]c2ccc(S(=O)CCN3CCC(Cc4ccc(F)cc4)CC3)cc2o1 (stereo not given) | inactive | 
CN(C)C(=O)Nc1ccc(Oc2ccc(Cl)cc2)cc1 | inactive | 
CC(=O)Oc1ccc(C(=C2CCCCC2)c2ccc(OC(C)=O)cc2)cc1 | inactive | 
CCOC(=O)/C=C/C(=O)O | inactive | 
C=CCCCCCCCCCCCCCCCC |  | 0.748% [at 8.39 µM] (inactive)
O=C(Nc1ccccc1)Nc1ccccc1 | inactive | 
CCCCCCCC/C=C\CCCCCCCC(=O)OC(CO)CO | inactive | 
CO/N=C1\CN(c2nc3c(cc2F)c(=O)c(C(=O)O)cn3C2CC2)CC1CN (stereo not given) | inactive | 
C[N+]1(C)CCC(=C(c2ccccc2)c2ccccc2)CC1 | inactive | 
O=C(c1ccc(O)cc1)c1ccc(Cl)cc1 | inactive | 
O=C(O)c1c(O)c(-c2ccccc2)nc2ccccc12 | inactive | 
OC/C(Br)=C(\Br)CO | inactive | 
CCn1nc(C)c2c1C(=O)NCC(c1ccc(O)cc1)=N2 | inactive | 
Fc1c(F)c(F)c(Br)c(F)c1F | inactive | 
CN1Cc2cc(C(=O)N3CCC(C4CCNCC4)CC3)ccc2N[C@@H](CC(=O)O)C1=O | inactive | 
C1COCO1 | inactive | 
CCCCC1C(=O)N(c2ccccc2)N(c2ccc(O)cc2)C1=O (stereo not given) | 29.8 µM (active) | 
Cc1oncc1C(=O)Nc1ccc(C(F)(F)F)cc1 | inactive | 
CCCOC(=O)c1ccc(C(=O)OCCC)nc1 | inactive | 
